Bioassay records as filed in PubChem.
The sample as a whole holds a higher share of hits than the screen did.
Pf Dd2 growth: qHTS Primary assay for Inhibitors of Plasmodium falciparum Dd2 growth in vitro; P. falciparum Dd2 growth, SYBR Green, 72 h; Potency, µM (doses to about 28.9 µM), for inactives: at the top dose activity, negative = inhibition, usual class: inhibitors; 120,000 compounds, 4.3% hits; active = well fitted inhibition curve with a large enough effect;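 note: plate controls were DMSO vehicle for no effect and reference drug for full effect; nearly all actives have a fitted effect of over 65% in size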
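Infected erythrocytes (Dd2, 0.3% parasitemia, 2.5% hematocrit final) are added to compound in RPMI-1640/Albumax II medium, grown 72 h at 37C in low oxygen, then lysed with saponin/Triton-X containing SYBR Green and read by fluorescence.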
Numbers without * were called inactive; i = inactive; [ ] = another dose, or the depositor's remark. Potency is the fitted concentration of half-maximal effect.

SMILES | Pf Dd2 growth
O=C(c1ccncc1)N1CCC(N2C(=O)C3(CCCCC3)C2c2ccncc2)CC1 (stereo unspecified) | -5%
O=C(NCCc1cscn1)c1cccc(S(=O)(=O)NC[C@@H]2CCCO2)c1 | -22%
CCN1c2cc(C(=O)N3CCCCC3)ccc2C(=O)N2CCCCCC21 (stereo unspecified) | i
CC(C)c1nc(-c2ccc(OC3CCN(C(=O)C4(c5ccccc5)CC4)C3)cc2)no1 (stereo unspecified) | -14%[5.79 µM]
Cc1ccc(C(=O)N2CCn3c(nn(-c4ccc(C)cc4)c3=O)C2)cc1 | -9%
Cc1ccc(S(=O)(=O)N(C)C2CCCc3ccccc32)cc1 (stereo unspecified) | i
Clc1cccc(CN2CC[C@H](c3nc4ccccc4[nH]3)C2)c1 | i
CN1C[C@H](O)C[C@H]1c1nnc2n1CCN(C(=O)CC1CCCC1)CC2 | 12%
Cc1ccc2[nH]c(=O)c(CN3CCCN(c4ccncc4)CC3)cc2c1 | -9%
O=C(NCC1CCCO1)c1ccc2oc(-c3ccc(C(F)(F)F)cc3)nc2c1 (stereo unspecified) | -7%
CC(=O)NCCNc1cc(C)c2ccc(Cl)cc2n1 | -12%
O=C(Nc1nc2c(s1)CCC2)C1CC(=O)N(c2n[nH]c3cc(Br)ccc23)C1 (stereo unspecified) | -11%
COc1ccc(-c2nn(-c3ccccc3)cc2CN2CCCC(CO)C2)c(F)c1 (stereo unspecified) | 8.9µM*
O=C(Nc1nc2n(n1)C(c1ccc(F)cc1)C=C(c1ccccc1)N2)c1ccc(Cl)cc1 (stereo unspecified) | 10µM*
COc1ccccc1C(=O)N1CCC(n2c(=O)[nH]c3ccccc32)CC1 | -3%
Cc1cccc(C(=O)Nc2cccc(C3OC(=O)N(Cc4ccccc4)C3C(=O)NCC(C)C)c2)c1 (stereo unspecified) | -8%
COc1ccc(C(=O)N2CCC3(CC2)C(OC)C(=O)N3CC2CC2)cc1F (stereo unspecified) | -6%
O=C1CC(c2ccccc2)N(Cc2ccncc2)CCCN(C(=O)CN2C(=O)CCC2=O)CCN1 (stereo unspecified) | -19%
O=C1[C@@H]2C[C@@H](O)CN2C2(CN(Cc3cccnc3)C2)C(=O)N1Cc1cccc(Cl)c1 | i
CCOC(=O)c1ccc(NC(=O)CC2Sc3ccc(C(F)(F)F)cc3NC2=O)cc1 (stereo unspecified) | 40%[0.594 µM]
COc1ccccc1C(=O)N1CCn2c(nnc2C2CCCNC2)C1 (stereo unspecified) | 13%
CCOC(=O)C[C@@H]1C[C@@H](C(C)C)[C@H](CNC(=O)C2CC2)C=C1C | -16%[44.1 µM]
Cc1nn2c(c1-c1cccc3cn[nH]c13)N(C(=O)c1cccc(Cl)c1)CCC2 | -20%[44.1 µM]
O=[N+]([O-])c1cc(-c2nc(-c3ccco3)no2)ccc1NCc1ccccc1 | -8%
COc1cc(NC(=O)C2CCN(c3nnc(C)c4c(C)n(-c5ccccc5)nc34)CC2)cc(OC)c1 | -16%
SMILES | Pf Dd2 growth
CC1CCCN(Cc2c(O)ccc3c(=O)c(Oc4ccccc4Cl)c(C(F)(F)F)oc23)C1 (stereo unspecified) | 0.89µM*
CC(C)(C)CC(=O)N1CCC(C(NC(=O)c2ccccc2Cl)C(=O)N2CCCCC2)CC1 (stereo unspecified) | -17%
CC(C)c1noc(C2CCCN(Cc3ccccc3)CCC(=O)NCC2)n1 (stereo unspecified) | 4.5µM*
COc1cccc(NC(=O)c2sc3nc(C)c(C(=O)Nc4ccc(C)cc4C)c(-c4ccco4)c3c2N)c1 | 3.2µM*
Cc1ccccc1Cn1c(SCc2ccc(C(=O)N3CCCCC3)cc2)nc2ccncc21 | 7.9µM*
COc1cccc(-c2nc3c([nH]2)CN(C(=O)CCn2cnnn2)CC3)c1 | -16%
CCc1nc2c(=O)n(CC(=O)N3CCN(c4ccccc4F)CC3)nc(C)c2s1 | 0%
O=C1CC2(CCN(CC3CC3)CC2)Oc2ccccc21 | i
O=C(NC1CCN(c2cc(-c3ccc(F)cc3)[nH]n2)C1)c1cccc(F)c1 (stereo unspecified) | i
COc1ccccc1NC(=O)c1sc2nc(C)c(C(=O)Nc3ccc(C)cc3C)c(-c3ccccc3Cl)c2c1N | 5.6µM*
CC1=C[C@@H](CNS(=O)(=O)c2ccc(C)cc2)[C@H](C(C)C)C[C@H]1CC(=O)N(C)Cc1cccnc1 | 13µM*
Cn1cnnc1CC1CCN(C(=O)c2cccs2)CC1 | 23%
CC(C)(C)OC(=O)N1CCC(c2c(C(=O)N3CCN(c4ncccn4)CC3)cnn2-c2ccc(F)cc2F)CC1 | -18%
CC(=O)N1Cc2ccccc2CC2(CCCN2CC2CCCC2)C1 (stereo unspecified) | 10µM*
CC(C)CCNC(=O)Cn1cc(S(=O)(=O)Cc2ccc(F)cc2)c2ccccc21 | 51%
COCCC(=O)N1CCC2(CC1)C(=O)N(C)c1ccccc12 | 50%
O=C(NC[C@H]1O[C@@H]2C[C@@H](CC(=O)N3CCC(F)(F)C3)O[C@@H]2[C@@H]1O)NC1CCCCC1 | 21%[44.1 µM]
COc1ccc(C(=O)N2CCCC2c2noc(COc3ccc(F)cc3)n2)cn1 (stereo unspecified) | 13%
CN(Cc1ccccc1)C(=O)C[C@@H]1O[C@H](CNC(=O)Nc2cccc(F)c2)[C@@H](O)[C@H]1O | -13%[44.1 µM]
CN1CCN(C(=O)[C@@H]2CCC[C@@H](NC(=O)c3ccc(Cl)cc3)CN(C)C(=O)C2)CC1 | 19%[44.1 µM]
COc1cc2nc(Cl)nc(N3CC4CCC(C3)N4CC(F)(F)F)c2cc1OC | 5µM*
O=C(CC[C@H]1NC(=O)c2ccccc2NC1=O)Nc1nc(-c2cccnc2)cs1 | -22%
Cc1ccc2c(c1)N(C(=O)N1CCC(C(=O)NCCc3ccc(Cl)cc3)CC1)CC(C)O2 (stereo unspecified) | 8.9µM*
CS(=O)(=O)Nc1ccc(C2(C(=O)NCc3ccc4c(c3)OCO4)CCCCC2)cc1 | i
CN1CCN(c2ccc(-c3cc4c(ccn4C)c(C(=O)NCC4CCC(=O)N4)n3)cc2)CC1 (stereo unspecified) | i
SMILES | Pf Dd2 growth
Cc1cnc(C)c(-c2cc(O)c3c(c2)CN(CC2CNC(=O)O2)CCO3)n1 (stereo unspecified) | -5%
COc1ccc(C(=O)CN2C(=O)N(c3cc(C)ccc3C)S(=O)(=O)c3ccccc32)cc1 | i
CCN1c2cc(C(=O)NCc3cccc(Br)c3)ccc2C(=O)N2CCCCC21 (stereo unspecified) | -4%
CN(C1CCCCC1)S(=O)(=O)c1ccc2c(c1)c(=O)c(C(=O)N1CCN(c3ccc(F)cc3)CC1)cn2C | 60%
COC[C@@H]1CN(C(=O)c2ccc3c(c2)OCO3)C[C@H]1c1ccccn1 | -26%
CCOC(=O)c1c(NC(=O)c2ccc(OC)cc2)sc2c1CCCCC2 | 30%
CCN(C)Cc1nc(C2CCOCC2)nn1CC1COCCO1 (stereo unspecified) | -9%
O=C(NC(c1ccccc1)c1ccccc1)c1cnc2c(c1)N(C(=O)Cc1ccc(O)cc1)CCC2 | 13µM*
Fc1ccc(-c2ccc3ncc(Nc4ccnc(N5CCOCC5)c4)n3n2)cc1 | 0.56µM*
O=Cc1ccc(-c2ccc(C(=O)O)cn2)cc1 | 10%[44.1 µM]
CCCNC(=O)O[C@@H]1CC[C@]2(C)C(CC[C@@H](O)[C@H]2CC(=O)NCc2ccc3c(c2)OCO3)[C@]1(C)CO (stereo partly specified) | -18%
O=C(CC1CCCN(c2cnn(CC3CC3)c(=O)c2)C1)NCc1ccncc1 (stereo unspecified) | 12%
